For 22 molecules, Potency results are on record in PubChem BioAssay (NCATS).

Records with an inconclusive call do not appear. The source made the active and inactive calls. The call rests on the fitted dose curve; in most records, active means well fitted inhibition curve with a large enough effect; inconclusive means small, poorly fitted or top-dose-only effect; inactive means flat fitted curve, though single readings scatter.

Holding throughout (experiment): qHTS profiling for inhibitors of Plasmodium falciparum proliferation (AID 504749); further: nearly all actives have a fitted effect of over 60% in size
Holding throughout (settings): P. falciparum in erythrocytes, SYBR Green DNA, 72 h; series mostly up to 28.7 µM

In one assay the test system is CP256. An outline of the steps: (§1)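 Three-day growth assay of blood-stage parasites in erythrocytes (0.3% parasitemia, 2.5% hematocrit) at 37 C, 5% CO2, quantified by SYBR Green DNA staining after overnight detergent lysis.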
The subject of another assay is CP260. An outline of the steps:
as §1

The test system of another assay is CP262. The method in brief: as §1
In another assay the test system is CP265. The method in brief:
as §1

For another assay, the system named is CP266. The method in brief: as §1
Another assay deals with CP268. The method in brief: as §1
A further assay relates to CP269. The method in brief:
as §1

The subject of another assay is CP286. An outline of the steps:
as §1

A further assay concerns CP291. An outline of the steps:
as §1

For another assay, the system named is CP297. An outline of the steps: as §1
Potency means the concentration at half of the fitted maximal effect.

As to `COc1ccccc1N1CCN(CCCC(=O)c2ccc(F)cc2)CC1`, the Potency result in the assay on CP256, in the assay on CP260, with CP262, in the assay with CP265, with CP266 and in the assay with CP268 was “inactive” each time. In addition, the Potency result in the assay with CP269, in the assay on CP286, in the assay on CP291 and in the assay with CP297 was “inactive” each time.

Take `N[C@H](CC(=O)O)C(=O)O`: the Potency entry with CP256, in the assay with CP260, in the assay with CP262, in the assay with CP265, in the assay with CP266 and in the assay on CP268 was “inactive” in each case. The Potency entry in the assay with CP269, in the assay on CP286, with CP291 and in the assay with CP297 was “inactive” each time.

For the molecule `CC(C)O`, the Potency entry in the assay with CP256, in the assay with CP260, with CP262, in the assay with CP265, in the assay on CP266 and with CP268 was “inactive” in each case. Further, the Potency result in the assay on CP269, with CP286, with CP291 and in the assay with CP297 was “inactive” throughout.

`CC(C)CCCCCCc1ccc(O)cc1`: the Potency entry in the assay with CP256, in the assay on CP260, with CP262, in the assay with CP265, with CP266 and with CP268 was “inactive” throughout. Also, the Potency result in the assay on CP269, in the assay with CP286, with CP291 and in the assay on CP297 was “inactive” each time.

For `O=C(O)C1=C(CSc2nnnn2CS(=O)(=O)O)CS[C@@H]2[C@H](NC(=O)[C@H](O)c3ccccc3)C(=O)N12`, the Potency entry in the assay on CP256, in the assay on CP260, with CP262, with CP265, in the assay on CP266 and in the assay on CP268 was “inactive” throughout. Moreover, the Potency result in the assay on CP269, in the assay with CP286, with CP291 and with CP297 was “inactive” throughout.

Turning to `CC1=CC(=C(c2ccc(N)cc2)c2ccc(N)cc2)C=CC1=N`, the Potency is 2.24 µM (active) with CP256; 2.51 µM (active) in the assay with CP260; 4.78 µM (active) with CP262; 3.16 µM (active) in the assay with CP265; 7.57 µM (active) with CP266; 6.01 µM (active) in the assay on CP268. Besides, the Potency in the assay with CP269 is 4.26 µM (active); in the assay on CP286 it was 1.41 µM (active); with CP291 it was 3.01 µM (active); with CP297, 4.78 µM (active).

Turning to `CCN(CC)CCOC(=O)c1cccnc1`, the Potency entry with CP256, in the assay with CP260, in the assay with CP262, in the assay with CP265, with CP266 and in the assay on CP268 was “inactive” throughout. Further, the Potency entry in the assay on CP269, with CP286, with CP291 and with CP297 was “inactive” in each case.

`CN(C)c1ccc(C(=C2C=CC(=[N+](C)C)C=C2)c2c(O)c(S(=O)(=O)[O-])cc3cc(S(=O)(=O)O)ccc23)cc1`: the Potency result with CP256, in the assay on CP260, in the assay on CP262, in the assay with CP265, in the assay on CP266 and in the assay on CP268 was “inactive” in each case. The Potency result with CP269, in the assay with CP286, in the assay on CP291 and in the assay on CP297 was “inactive” each time.

On to `COc1cc2c(cc1OC)[C@@H](Cc1cc(OC)c(OC)c(OC)c1)[N+](C)(CCCOC(=O)CC/C=C/CCC(=O)OCCC[N+]1(C)CCc3cc(OC)c(OC)cc3[C@H]1Cc1cc(OC)c(OC)c(OC)c1)CC2` (stereo not given in full), for which the Potency result in the assay on CP256, in the assay on CP260, in the assay with CP262, with CP265, in the assay on CP266 and with CP268 was “inactive” throughout. In addition, the Potency entry in the assay with CP269, with CP286, with CP291 and with CP297 was “inactive” throughout.

In the case of `CCN(CC)C(=S)S`, the Potency result with CP256, with CP260, in the assay with CP262, in the assay on CP265, with CP266 and in the assay with CP268 was “inactive” throughout. For the same molecule, the Potency entry in the assay on CP269, in the assay on CP286, in the assay with CP291 and in the assay on CP297 was “inactive” throughout.

Regarding `NC(=O)[C@@H]1CCCN1C(=O)[C@H](Cc1cnc[nH]1)NC(=O)[C@@H]1CCC(=O)N1`, the Potency entry in the assay on CP256, in the assay on CP260, in the assay on CP262, with CP265, in the assay on CP266 and in the assay on CP268 was “inactive” throughout. Besides, the Potency result in the assay on CP269, with CP286, in the assay with CP291 and in the assay on CP297 was “inactive” throughout.

For the molecule `C=CC(C)(O)CC/C=C(\C)CCC=C(C)C` (stereo not given), the Potency result with CP256, with CP260, in the assay with CP262, in the assay with CP265, in the assay with CP266 and with CP268 was “inactive” in each case. Besides, the Potency result in the assay with CP269, in the assay on CP286, in the assay on CP291 and in the assay with CP297 was “inactive” each time.

With `C=CCN1CCCC1CNC(=O)c1cc(S(N)(=O)=O)cc(OC)c1OC` (stereo not given), the Potency entry in the assay with CP256, in the assay with CP260, with CP262, in the assay with CP265, in the assay on CP266 and in the assay on CP268 was “inactive” in each case. Moreover, the Potency entry with CP269, in the assay with CP286, with CP291 and in the assay on CP297 was “inactive” in each case.

As for `CCCCCCCCCC(=O)NO`, the Potency entry in the assay on CP256, in the assay with CP260, in the assay with CP262, in the assay on CP265, in the assay on CP266 and in the assay with CP268 was “inactive” each time. For the same molecule, the Potency entry in the assay on CP269, in the assay on CP286, with CP291 and in the assay with CP297 was “inactive” each time.

As to `CCCc1ccc(C(=O)O)cc1`, the Potency entry in the assay on CP256, with CP260, in the assay on CP262, in the assay on CP265, with CP266 and in the assay with CP268 was “inactive” throughout. The Potency entry with CP269, in the assay on CP286, with CP291 and in the assay with CP297 was “inactive” throughout.

Regarding `CCCCC(CC)COS(=O)(=O)O` (stereo not given), the Potency entry with CP256, with CP260, in the assay with CP262, with CP265, in the assay with CP266 and in the assay on CP268 was “inactive” throughout. For the same molecule, the Potency result in the assay with CP269, in the assay on CP286, with CP291 and in the assay with CP297 was “inactive” in each case.

For `Nc1ccc(N=Nc2ccccc2)c(N)n1`, the Potency result in the assay with CP256, with CP260, with CP262, in the assay with CP265, with CP266 and in the assay on CP268 was “inactive” in each case. The Potency result in the assay with CP269, with CP286, in the assay on CP291 and in the assay on CP297 was “inactive” each time.

In the case of `Nc1nccs1`, the Potency entry with CP256, with CP260, with CP262, with CP265, in the assay with CP266 and in the assay on CP268 was “inactive” throughout. The Potency entry with CP269, in the assay with CP286, in the assay with CP291 and with CP297 was “inactive” throughout.

As for `CC(CC=O)CCCC(C)(C)O` (stereo not given), the Potency entry with CP256, in the assay with CP260, in the assay with CP262, in the assay on CP265, with CP266 and in the assay on CP268 was “inactive” in each case. The Potency entry with CP269, in the assay with CP286, in the assay with CP291 and in the assay on CP297 was “inactive” in each case.

For the molecule `O=C1c2ccccc2CN2C(=O)c3ccccc3CN12`, the Potency result in the assay with CP256, in the assay with CP260, in the assay on CP262, in the assay on CP265, with CP266 and in the assay on CP268 was “inactive” in each case. Besides, the Potency result with CP269, in the assay with CP286, in the assay on CP291 and with CP297 was “inactive” each time.

In the case of `C=CC[C@@H]1/C=C(\C)C[C@H](C)C[C@H](OC)[C@H]2O[C@@](O)(C(=O)C(=O)N3CCCC[C@H]3C(=O)O[C@H](/C(C)=C/[C@@H]3CC[C@@H](O)[C@H](OC)C3)[C@H](C)[C@@H](O)CC1=O)[C@H](C)C[C@@H]2OC`, the Potency was 0.708 µM (active) in the assay with CP256; 0.794 µM (active) in the assay on CP260; 4.26 µM (active) with CP262; 0.631 µM (active) with CP265; 8.49 µM (active) with CP266; 0.849 µM (active) in the assay with CP268. The Potency in the assay on CP269 is 3.79 µM (active); with CP286, 1 µM (active); with CP291 it was 6.75 µM (active); in the assay with CP297, 1.9 µM (active).

With `O=C(O)Cc1cc(I)c(Oc2ccc(O)c(I)c2)c(I)c1`, the Potency entry with CP256, in the assay with CP260, in the assay with CP262, with CP265, in the assay with CP266 and with CP268 was “inactive” in each case. Further, the Potency entry in the assay on CP269, in the assay with CP286, in the assay with CP291 and with CP297 was “inactive” in each case.
